The nature of test [1]: inhibitors of TNFa-induced NFkB p65 translocation, primary screen, imaging, HUVEC, MLSMR starter and 10KST1 sets (AID 438;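 active = inhibition above 20% together with a positive visual image hit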;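 note: compound added about 3h40 before a 20 min TNFalpha stimulation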;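 for inhibition: signal is the nuclear over cytoplasmic p65 intensity ratio per well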). The following applies: HUVEC TNFa-induced p65 nuclear translocation; cell count: measured here: nuclei count (cytotoxicity indicator), at 2.08 µM; inhibition: at 2 µM, stronger effect = higher value, 0% TNFa-plus-vehicle, 100% no-TNFa wells.
Test [2] can be described thus: reduction of polyQ htt aggregates in cells – imaging, exon1htt(103Q)mCFP cells, high-content imaging, primary screen (AID 483;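 active = visual image review flags a hit and inhibition of aggregation exceeds 20%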;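 note: compound exposure lasted 3 days before fixation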;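 for nuclei count: percent of the per-plate median nuclei count of sample wells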). The following applies: exon1htt(103Q)mCFP cell line, aggregate imaging, at 2 µM; inhibition of aggregation: stronger effect = higher value; nuclei count: measured here: cell count, toxicity.
Test [3] is described as follows: endothelial E-selectin expression blockers – imaging, HUVEC, immunofluorescence, MLSMR starter and 10KST1 sets, primary screen (AID 487;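 active = visually confirmed hit in the image check and inhibition above 20%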;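 for inhibition: signal is fraction of cell area covered by stained E-selectin grains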;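 for nuclei count: 100% = median nuclei count of all wells on the same plate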). As to conditions: HUVEC TNFalpha-induced E-selectin immunofluorescence imaging, at 2 µM; inhibition: stronger effect = higher value; nuclei count: measured here: cell number, toxicity.
Test [4] has as its target Voltage-gated potassium channel subunit beta-2 (Rattus norvegicus) (UniProt P62483). The experiment in a line: inhibitors of rat Kvbeta2 reductase activity – biochemical, NADPH fluorescence, primary screen (AID 622;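 active = fluorescence slope higher than the sample average by over 3 SD, cut at about -0.22 in these data, passing the limit was not always enough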;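 note: slope of raw intensity against log time taken from 70 to 1610 s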). As to conditions: recombinant KvBeta, 4-cyanobenzaldehyde reduction, at 10 µM, stronger effect = higher value.
Test [5] has the same target. The experiment in a line: enhancers of rat Kvbeta2 NADPH turnover – biochemical, NADPH fluorescence, primary screen (AID 623;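 active = NADPH fluorescence slope more negative than the mean of all samples by about 3 SD, 99.7% confidence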;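 note: fluorescence intensity change per second fitted from 20 to 320 s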). The following applies: Recombinant KvBeta, NADPH fluorescence decrease slope, 10 min; at 10 µM; stronger effect = lower value.
The target of test [6] is Alpha-2C adrenergic receptor (Homo sapiens) (UniProt P18825). Put plainly: compounds altering alpha2C-coupled GIRK flux – cell-based, HEK293 alpha2C/GIRK1/2, thallium flux, primary screen (AID 624;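 active = fluorescence slope after compound addition differing from the mean of all screened samples at 99.7% confidence, in either direction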;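 note: slope of fluorescence ratio to pre-addition baseline per second over 15 to 24 s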). As to conditions: thallium flux BTC fluorescence, at 10 µM, actives lie on both sides.
Alpha-2C adrenergic receptor (Homo sapiens), sequence (P18825 whole entry, looked up): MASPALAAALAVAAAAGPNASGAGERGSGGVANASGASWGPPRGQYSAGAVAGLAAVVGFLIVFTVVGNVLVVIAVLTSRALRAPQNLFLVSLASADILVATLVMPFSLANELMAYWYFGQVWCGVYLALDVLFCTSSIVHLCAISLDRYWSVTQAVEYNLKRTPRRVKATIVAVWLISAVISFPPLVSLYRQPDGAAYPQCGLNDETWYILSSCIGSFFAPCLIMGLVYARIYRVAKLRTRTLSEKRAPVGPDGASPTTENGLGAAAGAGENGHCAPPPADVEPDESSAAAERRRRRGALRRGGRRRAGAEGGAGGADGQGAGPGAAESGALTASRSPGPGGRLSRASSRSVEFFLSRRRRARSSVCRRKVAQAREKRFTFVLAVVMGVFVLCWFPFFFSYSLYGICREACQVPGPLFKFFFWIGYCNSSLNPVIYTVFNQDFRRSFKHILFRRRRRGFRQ
The nature of test [7]: blockers of RIG-like receptor reporter activation – cell-based, Sendai virus stimulus, luciferase, 10K MLSCN set, TLR/RLR signaling modifier project, primary screen (AID 602276).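 Note: firefly luciferase from ISG56 promoter only with Renilla not read in this screen; 0% = Sendai virus plus DMSO and 100% = medium plus DMSO without virus.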 The following applies: HEK293 RL24 IRF3 luciferase reporter, at 10 µM, stronger effect = higher value.
Test [8] is described as follows: TLR3 IRF3 reporter activation blockers – cell-based, poly I:C stimulus, luciferase, 10K MLSCN set, primary screen (AID 602277;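 active = inhibition of the reporter signal at or above 50%; inactive = inhibition below 50%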). As to conditions: HEK293-TLR3 RL24 IRF3 luciferase reporter, at 10 µM, stronger effect = higher value.

Here are results for 14 compounds from PubChem BioAssay.

The source made the active and inactive calls.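 Rule for the calls, unless noted: active = inhibition at or above 50% at 10 µM; inactive = inhibition below 50%.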

Voltage-gated potassium channel subunit beta-2 (Rattus norvegicus), sequence (P62483 whole entry, looked up): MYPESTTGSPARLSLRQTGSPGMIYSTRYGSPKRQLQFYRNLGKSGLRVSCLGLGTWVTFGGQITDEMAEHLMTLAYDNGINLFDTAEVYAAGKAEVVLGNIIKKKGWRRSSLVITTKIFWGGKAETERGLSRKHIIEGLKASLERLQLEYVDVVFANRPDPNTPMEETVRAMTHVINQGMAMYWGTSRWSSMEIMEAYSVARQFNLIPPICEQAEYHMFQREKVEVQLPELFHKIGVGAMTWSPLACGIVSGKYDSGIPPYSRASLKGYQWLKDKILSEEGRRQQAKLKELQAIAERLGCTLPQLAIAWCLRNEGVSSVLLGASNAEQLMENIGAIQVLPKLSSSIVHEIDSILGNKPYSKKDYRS

Regarding `CCOC(=O)COc1ccc(C2NC(C(=O)O)CS2)cc1` (centres undefined), the cell count in test [1] was 367. The inhibition is -9.6% (inactive) in test [1], -4.8% (inactive) in test [3], 12.5% (inactive) in test [7] and 13% (inactive) in test [8]. In addition, in test [2], the inhibition of aggregation is 9.8% (inactive). The nuclei count in test [2] was found to be 55.1%; in test [3], 97.6%. Moreover, the fluorescence slope in test [4] is -0.381 (inactive). Besides, the NADPH fluorescence slope in test [5] was -1.3e-05 (inactive). In test [6], the slope is 0.00376 (inactive).

In the case of `CC(C)CNS(=O)(=O)c1ccc(CCC(=O)N2CCOCC2)cc1`, the cell count in test [1] worked out at 647. Besides, the inhibition in test [1] is 1.1% (inactive); in test [3], -45.6% (inactive); in test [7], 8.44% (inactive); in test [8] it was 21.1% (inactive). Moreover, the inhibition of aggregation in test [2] is -3% (inactive). The nuclei count in test [2] and in test [3] was 104% each time. In test [4], the fluorescence slope was -0.471 (inactive). In test [5], the NADPH fluorescence slope was -4.8e-05 (inactive). Moreover, the slope in test [6] is 0.00694 (inactive).

For the compound `COc1ccccc1CNC(=O)C1CCCN(S(=O)(=O)c2cnc[nH]2)C1` (centres undefined), the cell count in test [1] is 443. Also, the inhibition was 49.5% (active) in test [1], -59.5% (inactive) in test [3], -5.95% (inactive) in test [7] and 0.0501% (inactive) in test [8]. Besides, the inhibition of aggregation in test [2] was 27.9% (inactive). In addition, the nuclei count in test [2] came to 87.1%; in test [3] it was 103%. In addition, in test [4], the fluorescence slope was -0.558 (inactive). In test [5], the NADPH fluorescence slope was 7.1e-07 (inactive). Also, the slope in test [6] is 0.00747 (inactive).

As for `CCOC(=O)C1CCN(C(c2cc3cc(C)cc(C)c3[nH]c2=O)c2nnnn2C2CCCCC2)CC1` (centres undefined), the cell count in test [1] stood at 444. The inhibition in test [1] is -8.2% (inactive); in test [3], -75.4% (inactive); in test [7] it was 13.6% (inactive); in test [8], 38.3% (inactive). In addition, in test [2], the inhibition of aggregation was -7.5% (inactive). Besides, the results for the nuclei count in test [2] and in test [3] were 77.4% and 159%, respectively. Moreover, the fluorescence slope in test [4] was -0.625 (inactive). Besides, in test [5], the NADPH fluorescence slope was -3.6e-06 (inactive). Besides, the slope in test [6] was 0.00591 (inactive).

For `Cc1ccc(NC(=O)c2cc(S(=O)(=O)N3CCC4(CC3)OCCO4)ccc2F)cc1`, in test [1], the cell count was determined as 369. For the same compound, the inhibition in test [1] is -3.3% (inactive); in test [3], -43.7% (inactive); in test [7] it was -8.15% (inactive); in test [8], -22.3% (inactive). Besides, the inhibition of aggregation in test [2] was 12.5% (inactive). In addition, the nuclei count is 102% in test [2] and 108% in test [3]. Besides, the fluorescence slope in test [4] is -0.441 (inactive). Moreover, the NADPH fluorescence slope in test [5] was 3.1e-05 (inactive). Besides, the slope in test [6] was 0.0033 (inactive).

In the case of `Nc1nnn(Cc2ccccc2)n1`, in test [1], the cell count worked out at 885. Besides, the inhibition in test [1] is 8.7% (inactive); in test [3], -20.6% (inactive); in test [7], 0.136% (inactive); in test [8], 99.3% (active). In addition, in test [2], the inhibition of aggregation was 5.4% (inactive). In addition, the nuclei count in test [2] and in test [3] was 114% throughout. In addition, in test [4], the fluorescence slope is -0.566 (inactive). The NADPH fluorescence slope in test [5] is -2.4e-05 (inactive). For the same compound, in test [6], the slope was 0.00494 (inactive).

On to `CC1CCc2nn(CC(=O)Nc3ccc(F)cc3F)cc2C1` (centres undefined), for which, in test [1], the cell count is 644. The inhibition in test [1] was -2.3% (inactive); in test [3], -2.5% (inactive); in test [7], -5.03% (inactive); in test [8], 21.4% (inactive). The inhibition of aggregation in test [2] was -37.3% (inactive). For the same compound, the results for the nuclei count in test [2] and in test [3] were 41.3% and 111%, respectively. Moreover, in test [4], the fluorescence slope was -0.543 (inactive). Also, the NADPH fluorescence slope in test [5] was 1.3e-05 (inactive). Also, the slope in test [6] is 0.00669 (inactive).

Turning to `COCCn1c(COc2ccc(Cl)cc2)nnc1SCC(N)=O`, the cell count in test [1] is 424. Also, the inhibition was 3.4% (inactive) in test [1], -31.9% (inactive) in test [3], 18.2% (inactive) in test [7] and 25.2% (inactive) in test [8]. Besides, the inhibition of aggregation in test [2] was 7.6% (inactive). The nuclei count in test [2] came to 93.8%; in test [3] it was 119%. Moreover, the fluorescence slope in test [4] is -0.586 (inactive). In addition, the NADPH fluorescence slope in test [5] was -6e-05 (inactive). In addition, in test [6], the slope was 0.00579 (inactive).

As to `S=c1[nH]ncn1-c1ccccn1`, in test [1], the cell count amounted to 681. Moreover, the inhibition is -11% (inactive) in test [1], -40.7% (inactive) in test [3], 1.29% (inactive) in test [7] and 8.61% (inactive) in test [8]. Further, the inhibition of aggregation in test [2] is -25.8% (inactive). Besides, the nuclei count in test [2] amounted to 114%; in test [3], 109%. The fluorescence slope in test [4] is -0.41 (inactive). The NADPH fluorescence slope in test [5] was -3.7e-05 (inactive). Besides, the slope in test [6] is 0.00408 (inactive).

`O=C(NCC(=O)N(Cc1cccs1)C(C(=O)NC1CCCC1)c1ccncc1)c1ccco1` (centres undefined): the cell count in test [1] came to 478. The inhibition in test [1] is -2.9% (inactive); in test [3], -26.6% (inactive); in test [7] it was 13.3% (inactive); in test [8], 16.2% (inactive). The inhibition of aggregation in test [2] was -19.3% (inactive). Further, the nuclei count was found to be 107% in test [2] and 114% in test [3]. Besides, the fluorescence slope in test [4] was -0.25 (inactive). For the same compound, the NADPH fluorescence slope in test [5] was -2e-05 (inactive). In addition, in test [6], the slope was 0.00557 (inactive).

`CNC(=O)CSc1nnc(-c2cc3c(C)nn(-c4ccccc4)c3s2)n1C`: the cell count in test [1] worked out at 428. The inhibition in test [1] is 4.3% (inactive); in test [3], -35.6% (inactive); in test [7] it was -6.24% (inactive); in test [8] it was -6.6% (inactive). Besides, the inhibition of aggregation in test [2] was 2.8% (inactive). Besides, the figures for the nuclei count in test [2] and in test [3] were 74.6% and 118%, respectively. Further, in test [4], the fluorescence slope was -0.405 (inactive). The NADPH fluorescence slope in test [5] is 4.5e-05 (inactive). In addition, the slope in test [6] was 0.00659 (inactive).

Take `COc1ccc(C2CC(c3ccc(OC)cc3)n3nc(N)nc3N2)cc1` (centres undefined): the cell count in test [1] was determined as 595. For the same compound, the inhibition in test [1] was 6.1% (inactive); in test [3], 28.5% (inactive); in test [7] it was 6.72% (inactive); in test [8], 20.7% (inactive). Besides, in test [2], the inhibition of aggregation was -5.1% (inactive). For the same compound, the nuclei count in test [2] stood at 99.7%; in test [3], 102%. Moreover, in test [4], the fluorescence slope is -0.595 (inactive). Further, the NADPH fluorescence slope in test [5] is -3.1e-05 (inactive). For the same compound, in test [6], the slope was 0.00691 (inactive).

As to `CCOC(=O)/C=C1\CC(=O)Nc2nonc2N1`, the cell count in test [1] worked out at 330. Also, the inhibition in test [1] is -3.4% (inactive); in test [3], -22.6% (inactive); in test [7] it was 22% (inactive); in test [8], 21.4% (inactive). The inhibition of aggregation in test [2] is 2% (inactive). Besides, the nuclei count in test [2] came out at 105%; in test [3] it was 118%. The fluorescence slope in test [4] is -0.507 (inactive). Moreover, the NADPH fluorescence slope in test [5] is -6.7e-05 (inactive). Moreover, in test [6], the slope is 0.00414 (inactive).

In the case of `O=C(OCn1nnc2ccccc2c1=O)C1CCN(S(=O)(=O)c2cccs2)CC1`, the cell count in test [1] is 479. Further, the inhibition was 8.9% (inactive) in test [1], 13.8% (inactive) in test [3], -1.19% (inactive) in test [7] and 2% (inactive) in test [8]. Further, the inhibition of aggregation in test [2] was -8.9% (inactive). For the same compound, the nuclei count was 103% in test [2] and 105% in test [3]. Moreover, the fluorescence slope in test [4] is -0.356 (inactive). For the same compound, the NADPH fluorescence slope in test [5] is 9.4e-06 (inactive). The slope in test [6] was 0.00571 (inactive).
